Activity calls are given as the source filed them. How the source made its calls: active means hit-call score of the fitted dose curve at least 0.9, where 1 is the maximum; inactive means score below 0.9.
How the values were obtained:
Details in all cases: mRNA level, 48 h; actives raise or lower the signal
[1] = read-out: Hypoxia-inducible factor 1-alpha (Homo sapiens) (UniProt Q16665); test: LTEA_HepaRG_HIF1A: Life Technologies and Expression Analysis (LTEA) Assay for Hypoxia-inducible factor 1 (HIF1A) Trancription factor using HepaRG (AID 2283503);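 further: HIF1A transcript by TaqMan qRT-PCR normalized to ACTB GAPDH and POLR2A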
In short: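 Gain- or loss-of-signal HIF1A mRNA changes are fitted against a DMSO baseline. HepaRG cultures receive eight concentrations, highest 100 uM, for 48 h in serum-free induction medium with 0.5% DMSO.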

[2] = read-out: 3-Hydroxy-3-Methylglutaryl-CoA Synthase 2 (HMGCS2), HMGCS2 (gene 3158); test: LTEA_HepaRG_HMGCS2: Life Technologies and Expression Analysis (LTEA) Assay for 3-Hydroxy-3-Methylglutaryl-CoA Synthase 2 (HMGCS2) using HepaRG (AID 2283504)
In short: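 Differentiated human HepaRG cells were exposed in duplicate for 48 h in serum-free induction medium to eight concentrations (top 100 uM, half-log steps, 0.5% DMSO). HMGCS2 mRNA was quantified by TaqMan qRT-PCR, normalised to ACTB, GAPDH and POLR2A, then fitted bidirectionally against DMSO.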

HGF (gene 3082) = test: LTEA_HepaRG_HGF: Life Technologies and Expression Analysis (LTEA) Assay for Hepatocyte Growth Facto (HGF) using HepaRG (AID 2283505)
In short: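 Differentiated human HepaRG cells in serum-free induction medium were exposed in duplicate for 48 h to eight concentrations (top 100 uM, half-log steps, 0.5% DMSO). HGF mRNA was quantified by qRT-PCR, normalized to ACTB, GAPDH and POLR2A.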

[3] = read-out: Insulin Like Growth Factor 1 (IGF1), IGF1 (gene 3479); test: LTEA_HepaRG_IGF1: Life Technologies and Expression Analysis (LTEA) Assay for Insulin Like Growth Factor 1 (IGF1) using HepaRG (AID 2283506)
In short: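 qRT-PCR readout of IGF1 mRNA, normalized to three housekeeping genes, after 48 h chemical exposure of HepaRG cells. Concentrations: 8-point half-log series, top 100 uM, 0.5% DMSO vehicle. Gain or loss fitted against DMSO baseline.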

[4] = read-out: Intercellular Adhesion Molecule 1 (ICAM1), ICAM1 (gene 3383); test: LTEA_HepaRG_ICAM1: Life Technologies and Expression Analysis (LTEA) Assay for Intercellular Adhesion Molecule 1 (ICAM1) using HepaRG (AID 2283507)
In short: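 Differentiated HepaRG cells in serum-free induction medium were exposed in duplicate for 48 h to eight half-log concentrations up to 100 uM in 0.5% DMSO. Transcript levels were measured by qRT-PCR normalized to ACTB, GAPDH and POLR2A; bidirectional fits relative to DMSO.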

[5] = read-out: Insulin-like growth factor-binding protein 1 (IGFBP1), IGFBP1 (gene 3484); test: LTEA_HepaRG_IGFBP1: Life Technologies and Expression Analysis (LTEA) Assay for Insulin-like growth factor-binding protein 1 (IGFBP1) using HepaRG (AID 2283508)
In short: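 Differentiated human HepaRG cells in serum-free induction medium were exposed in duplicate for 48 h to eight concentrations, top 100 uM with half-log dilutions, in 0.5% DMSO. Transcript levels came from qRT-PCR normalised to ACTB, GAPDH and POLR2A, fitted bidirectionally against DMSO.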

[6] = read-out: Interleukin 6 (IL6), IL6 (gene 3569); test: LTEA_HepaRG_IL6: Life Technologies and Expression Analysis (LTEA) Assay for Interleukin 6 (IL6) using HepaRG (AID 2283509)
In short: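 Transcript levels, normalized to three housekeeping genes, were quantified by qRT-PCR after 48 h chemical treatment of HepaRG cells. Eight-point half-log series from 100 uM in 0.5% DMSO, duplicates. Fitted both directions against DMSO baseline.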

[7] = read-out: Interleukin 6 Receptor (IL6R), IL6R (gene 3570); test: LTEA_HepaRG_IL6R: Life Technologies and Expression Analysis (LTEA) Assay for Interleukin 6 Receptor (IL6R) using HepaRG (AID 2283510);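 on AC50: TaqMan qRT-PCR signal normalized to ACTB GAPDH and POLR2A housekeeping genes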
In short: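 HepaRG, 48 h exposure, 8-pt half-log series, top 100 uM, 0.5% DMSO vehicle, duplicates. Read-out: TaqMan qRT-PCR of IL6R transcript, housekeeping-gene normalized. Gain or loss fitted relative to DMSO baseline.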

[8] = read-out: Potassium channel subfamily K member 1 (KCNK1), KCNK1 (gene 3775); test: LTEA_HepaRG_KCNK1: Life Technologies and Expression Analysis (LTEA) Assay for Potassium channel subfamily K member 1 (KCNK1) using HepaRG (AID 2283511)
In short: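 KCNK1 transcript measured by TaqMan qRT-PCR against three housekeeping genes, after HepaRG cells were treated 48 h with eight half-log concentrations (top 100 uM, 0.5% DMSO). Curves fitted bidirectionally relative to vehicle.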

[9] = read-out: Keratin 19 (KRT19), KRT19 (gene 3880); test: LTEA_HepaRG_KRT19: Life Technologies and Expression Analysis (LTEA) Assay for Keratin 19 (KRT19) using HepaRG (AID 2283512)
In short: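 Differentiated human HepaRG cells, plated 48 h, were exposed in duplicate for 48 h in serum-free induction medium to eight half-log concentrations up to 100 uM in 0.5% DMSO. KRT19 mRNA was quantified by qRT-PCR, normalized to ACTB, GAPDH and POLR2A, and fitted bidirectionally versus DMSO.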

[10] = read-out: JUN Transcription Factor, JUN (gene 3725); test: LTEA_HepaRG_JUN: Life Technologies and Expression Analysis (LTEA) Assay for JUN Transcription Factor using HepaRG (AID 2283513)
In short: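 HepaRG, 48 h exposure, 8-pt half-log series top 100 uM, 0.5% DMSO, duplicate. JUN mRNA by qRT-PCR (Fluidigm), housekeeping-normalized (ACTB/GAPDH/POLR2A); bidirectional curve fit vs DMSO baseline.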

[11] = read-out: Lipase C (LIPC), LIPC (gene 3990); test: LTEA_HepaRG_LIPC: Life Technologies and Expression Analysis (LTEA) Assay for Lipase C (LIPC) using HepaRG (AID 2283514)
In short: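 LIPC expression was quantified by qRT-PCR against three housekeeping genes (ACTB, GAPDH, POLR2A). Differentiated human HepaRG cells received eight half-log doses (top 100 uM, 0.5% DMSO) in duplicate for 48 h; fitting bidirectional relative to DMSO.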

[12] = read-out: Lipoprotein lipase (LPL), LPL (gene 4023); test: LTEA_HepaRG_LPL: Life Technologies and Expression Analysis (LTEA) Assay for Lipoprotein lipase (LPL) using HepaRG (AID 2283515)
In short: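 LPL transcript levels quantified by TaqMan qRT-PCR against three housekeeping genes after 48 h chemical treatment of HepaRG cells. Eight-point half-log series from 100 uM in 0.5% DMSO, tested in duplicate; bidirectional fitting versus vehicle.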

[13] = read-out: MicroRNA 122 (MIR122), gene 406906; test: LTEA_HepaRG_MIR122: Life Technologies and Expression Analysis (LTEA) Assay for MicroRNA 122 (MIR122) using HepaRG (AID 2283516); further: the transcript read is the microRNA miR-122
In short: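 qRT-PCR read-out (TaqMan, Fluidigm array), normalized to three housekeeping genes; HepaRG cells dosed 48 h at 8 concentrations up to 100 uM in 0.5% DMSO, duplicate; gain or loss fitted against DMSO baseline.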

[14] = read-out: matrix metalloproteinase-10 (MMP10), MMP10 (gene 4319); test: LTEA_HepaRG_MMP10: Life Technologies and Expression Analysis (LTEA) Assay for matrix metalloproteinase-10 (MMP10) using HepaRG (AID 2283517)
In short: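 Expression measured by TaqMan qRT-PCR with ACTB/GAPDH/POLR2A normalisation after 48 h chemical exposure of HepaRG cells. Eight half-log concentrations, top 100 uM, 0.5% DMSO vehicle, duplicates; gain or loss fitted against vehicle.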

MYC, MYC (gene 4609) = test: LTEA_HepaRG_MYC: Life Technologies and Expression Analysis (LTEA) Assay for MYC using HepaRG (AID 2283518)
In short: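 Differentiated human HepaRG cells, plated 48 h then switched to serum-free induction medium, were exposed in duplicate for 48 h to 8-point half-log series up to 100 uM in 0.5% DMSO. MYC mRNA measured by qRT-PCR, normalized to ACTB/GAPDH/POLR2A.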

[15] = read-out: matrix metalloproteinase-3 (MMP3), MMP3 (gene 4314); test: LTEA_HepaRG_MMP3: Life Technologies and Expression Analysis (LTEA) Assay for matrix metalloproteinase-3 (MMP3) using HepaRG (AID 2283519)
In short: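 Fluidigm-based TaqMan qRT-PCR, normalized to ACTB, GAPDH and POLR2A and fitted bidirectionally versus 0.5% DMSO, measured transcript levels. Treatment: duplicate 48 h exposures of HepaRG cells, ~100,000/well, to eight half-log concentrations topping at 100 uM.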

[16] = read-out: Paternally Expressed 10 (PEG10), PEG10 (gene 23089); test: LTEA_HepaRG_PEG10: Life Technologies and Expression Analysis (LTEA) Assay for Paternally Expressed 10 (PEG10) using HepaRG (AID 2283520);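 on AC50: PEG10 transcript by qRT-PCR normalised to ACTB GAPDH and POLR2A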
In short: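 qRT-PCR read-out: PEG10 mRNA normalised to three housekeeping genes, fitted bidirectionally against 0.5% DMSO vehicle. HepaRG cells received test chemicals for 48 h in serum-free induction medium, 8 points, top 100 uM, half-log steps.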

[17] = read-out: Nuclear factor NF-kappa-B p105 subunit (Homo sapiens) (UniProt P19838); test: LTEA_HepaRG_NFKB1: Life Technologies and Expression Analysis (LTEA) Assay for Nuclear Factor Kappa B Subunit 1 (NFKB1) using HepaRG (AID 2283521)
In short: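 Differentiated human HepaRG cells in serum-free induction medium with 0.5% DMSO were exposed for 48 h to eight half-log concentrations, top 100 uM, in duplicate. NFKB1 mRNA measured by Fluidigm TaqMan qRT-PCR, normalised to ACTB, GAPDH and POLR2A; bidirectional fit versus DMSO.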

Measured: AC50

Nuclear factor NF-kappa-B p105 subunit (Homo sapiens), sequence (P19838 whole entry, looked up): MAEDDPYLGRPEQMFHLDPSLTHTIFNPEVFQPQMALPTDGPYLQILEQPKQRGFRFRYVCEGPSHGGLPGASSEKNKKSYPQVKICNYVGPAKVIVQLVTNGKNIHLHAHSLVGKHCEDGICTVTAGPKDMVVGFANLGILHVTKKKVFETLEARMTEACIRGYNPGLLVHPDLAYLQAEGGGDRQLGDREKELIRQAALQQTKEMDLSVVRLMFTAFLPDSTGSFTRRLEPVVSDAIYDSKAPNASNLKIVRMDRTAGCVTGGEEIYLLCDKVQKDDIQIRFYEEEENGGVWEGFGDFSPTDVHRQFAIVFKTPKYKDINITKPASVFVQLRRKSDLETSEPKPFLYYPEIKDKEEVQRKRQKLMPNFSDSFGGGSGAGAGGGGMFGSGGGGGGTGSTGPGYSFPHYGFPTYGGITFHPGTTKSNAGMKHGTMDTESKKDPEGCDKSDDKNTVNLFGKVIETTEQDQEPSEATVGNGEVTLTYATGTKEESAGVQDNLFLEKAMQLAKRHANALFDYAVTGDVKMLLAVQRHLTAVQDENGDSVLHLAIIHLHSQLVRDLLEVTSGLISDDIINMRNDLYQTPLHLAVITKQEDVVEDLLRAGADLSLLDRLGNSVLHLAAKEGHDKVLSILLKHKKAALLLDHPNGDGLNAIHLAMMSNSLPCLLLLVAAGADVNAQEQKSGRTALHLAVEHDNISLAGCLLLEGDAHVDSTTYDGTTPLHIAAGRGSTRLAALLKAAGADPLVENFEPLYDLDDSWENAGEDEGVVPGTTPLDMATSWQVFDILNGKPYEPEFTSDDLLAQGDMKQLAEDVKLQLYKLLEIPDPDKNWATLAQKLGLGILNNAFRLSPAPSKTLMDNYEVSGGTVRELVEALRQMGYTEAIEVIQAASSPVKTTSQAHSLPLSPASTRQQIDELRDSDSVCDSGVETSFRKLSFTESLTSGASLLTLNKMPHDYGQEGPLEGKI
Hypoxia-inducible factor 1-alpha (Homo sapiens), sequence (Q16665 whole entry, looked up): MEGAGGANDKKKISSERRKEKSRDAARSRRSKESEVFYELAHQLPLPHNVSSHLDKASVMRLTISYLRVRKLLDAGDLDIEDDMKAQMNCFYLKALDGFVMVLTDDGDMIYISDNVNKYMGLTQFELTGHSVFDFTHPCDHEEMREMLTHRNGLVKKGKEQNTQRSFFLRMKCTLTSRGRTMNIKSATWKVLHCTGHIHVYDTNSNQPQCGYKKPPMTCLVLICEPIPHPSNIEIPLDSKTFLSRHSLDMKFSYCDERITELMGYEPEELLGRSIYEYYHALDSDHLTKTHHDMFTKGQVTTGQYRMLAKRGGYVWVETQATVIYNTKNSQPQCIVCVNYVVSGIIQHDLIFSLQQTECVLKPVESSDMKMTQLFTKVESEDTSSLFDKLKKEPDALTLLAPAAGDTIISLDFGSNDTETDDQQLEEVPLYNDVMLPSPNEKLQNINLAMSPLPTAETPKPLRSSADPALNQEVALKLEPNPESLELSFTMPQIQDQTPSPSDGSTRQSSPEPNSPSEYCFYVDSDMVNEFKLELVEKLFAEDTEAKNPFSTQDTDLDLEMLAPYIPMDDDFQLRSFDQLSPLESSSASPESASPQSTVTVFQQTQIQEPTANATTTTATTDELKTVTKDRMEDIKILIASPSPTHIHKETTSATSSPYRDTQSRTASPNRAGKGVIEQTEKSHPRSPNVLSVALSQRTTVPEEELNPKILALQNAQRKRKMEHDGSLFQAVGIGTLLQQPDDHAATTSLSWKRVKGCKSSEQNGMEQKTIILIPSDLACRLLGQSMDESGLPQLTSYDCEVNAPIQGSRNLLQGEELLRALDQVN

O=C(O)c1ccccc1-n1cc(C(=O)O)c(=O)c2cc(Nc3c(F)cc(F)cc3Cl)c(Cl)cc21
active: [16] 21.1 µM
inactive: all other assays above

CC1(C)NC(=O)N(c2ccc([N+](=O)[O-])c(C(F)(F)F)c2)C1=O
active: [2] 76.6 µM | [3] 69.2 µM | [5] 90.2 µM | [6] 83.7 µM | [9] 67.8 µM | [11] 89.7 µM | [12] 76.2 µM | [13] 80.9 µM | MYC, MYC (gene 4609) 81.8 µM | [16] 15.7 µM
inactive: HGF (gene 3082) | [4] | [7] | [8] | [10] | [14] | [15]

CCCCCCCC[Si](OCC)(OCC)OCC
not listed: [14]
inactive: all other assays above

NC(=O)c1nc(-c2cccc(-c3cc(F)ccc3OCC(F)(F)C(F)(F)F)c2)n[nH]1
inactive: [4] | [7] | [8] | [11] | [12] | [13] | [14] | MYC, MYC (gene 4609)
active: [1] 87.2 µM | [2] 50 µM | HGF (gene 3082) 77.2 µM | [3] 83.2 µM | [5] 78.1 µM | [6] 78.6 µM | [9] 12.1 µM | [10] 79 µM | [15] 5.48 µM | [17] 82.8 µM

COc1cc(C(=O)NC2CCN(C)CC2)ccc1Nc1ncc2c(n1)N(C1CCCC1)CC(F)(F)C(=O)N2C
inactive: [1] | HGF (gene 3082) | [8] | [13] | [16]
active: [2] 10.5 µM | [3] 3.45 µM | [4] 83.7 µM | [5] 23.3 µM | [6] 25.2 µM | [7] 86.4 µM | [9] 12.3 µM | [10] 25.9 µM | [11] 4.65 µM | [12] 14 µM | [14] 26.3 µM | MYC, MYC (gene 4609) 14.7 µM | [15] 4.65 µM | [17] 11.7 µM

CO[C@H]1/C=C/O[C@@]2(C)Oc3c(C)c(O)c4c(O)c(c(/C=N/N5CCN(C)CC5)c(O)c4c3C2=O)NC(=O)/C(C)=C\C=C\[C@H](C)[C@H](O)[C@@H](C)[C@@H](O)[C@@H](C)[C@H](OC(C)=O)[C@@H]1C
active: [3] 4.12 µM
not listed: [1] | [14] | [16]
inactive: all other assays above

O=C=NCCCCCCN=C=O
inactive: all assays above
